Assay outcomes from PubChem BioAssay.
TDP1 cell noCPT = qHTS for Inhibitors of human tyrosyl-DNA phosphodiesterase 1 (TDP1): qHTS in cells in absence of CPT | DT40 Tdp1-/- hTDP1 cells, no CPT, ATP luminescence, 48 h | Potency, µM (highest dose often 46.2 µM), inactives show top-dose activity change, negative = growth inhibition, most hits filed as inhibitors | 420,000 compounds, 15% hits; also: potency is read from the fitted curve at half-maximal effect; % is scaled to controls: 0 for no effect and ±100 for the full control effect; nearly all actives have a fitted effect of over 55% in size
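Stably hTDP1-transfected Tdp1-null chicken DT40 cells were treated with library compounds minus camptothecin and grown for at least 48 hr at 37 °C, after which cellular ATP was quantified by luminescence.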
SW480 rereplic = DNA re-replication induction in SW480 cells; SW480 DNA re-replication, Hoechst DNA content imaging, 48 h; Potency, µM (titrated, usually from 46.1 µM), for inactives: at the top dose re-replication activation, actives largely listed as activators; 340,000 compounds, 1.8% hits; also: potency is read from the fitted curve at half-maximal effect; % of control where 0% means no effect; nearly all actives have a fitted effect of over 55% in size
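Per well, 250 cells were exposed to pinned compound for 48 hr. Nuclear DNA was visualised with Hoechst (40 min, 37 C) and total object intensity recorded by fluorescence scanning.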
IL-1B inflam inh = inhibitors of inflammasome signaling (IL-1 beta secretion). AID 743279. activity change, % at 57.5 µM. 360,000 compounds, 4.7% hits. THP-1 LPS/ATP IL-1B secretion, AlphaLISA, 16 h; hits give low values; in the data active = activity change below about -50%; inconclusive = mostly about -30% to -49%; also: % is scaled to controls: 0 for no effect and ±100 for the full control effect
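Secreted IL-1B measured by AlphaLISA bead assay after 16 h compound exposure of THP-1 cells; compounds (final up to 57.5 uM) added 1 h before LPS (250 ng/mL) and ATP (1.25 mM) stimulation; lower signal means less secretion.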
Chronic BCR inh = chronic active BCR signaling inhibition; ABC-DLBCL IkBa-CBG/CBR reporter, luminescence ratio, 4 h; Potency, µM (top dose mostly 46.1 µM), for the others: top-dose activity change, negative = inhibition, usual class: inhibitors; 340,000 compounds, 0.05% hits; active = well fitted inhibition curve with a large enough effect in the signal ratio, with a control signal flat, not every such curve was filed as active; inconclusive = small, poorly fitted or top-dose-only effect, or effect the other way, or a change in a side signal; the % refers to the signal ratio;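 also: potency is read from the fitted curve at half-maximal effect; plate controls were basal doxycycline-induced cells for no effect and cells given 10 µM MG132 for full effect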
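TMD8 human ABC-DLBCL cells with doxycycline-inducible IκBα–green luciferase fusion and unfused red luciferase, in 0.5% FBS medium; compounds up to 46 uM, 4 h at 37C. Green/red luminescence ratio, filter-overlap corrected, fitted to concentration-response curves.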
MCF10A rerep = inducers of DNA re-replication in MCF 10A breast cells; MCF 10A DNA re-replication, Hoechst nuclear intensity, 48 h; Potency, µM (highest dose often 46.1 µM), inactives show at the highest dose activity, positive = re-replication, actives largely listed as activators; 350,000 compounds, 2.9% hits; also: potency is read from the fitted curve at half-maximal effect; % of control where 0% means no effect; nearly all actives have a fitted effect of over 50% in size
DT40 TDP1 CPT = growth inhibition of DT40 Tdp1-/-;hTDP1 cells with camptothecin (screen for TDP1 inhibitors); chicken DT40 Tdp1-/-;hTDP1 cells + 20 nM CPT, ATP luminescence, 48 h; Potency, µM (titrated, usually from 46.2 µM), without a hit: top-dose activity change, negative = growth inhibition, most hits filed as inhibitors; 420,000 compounds, 12% hits; also: potency is read from the fitted curve at half-maximal effect; % is scaled to controls: 0 for no effect and ±100 for the full control effect; nearly all actives have a fitted effect of over 55% in size
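Cell growth measured by CellTiter-Glo luminescence after a minimum 48 h, 37 C compound exposure with 20 nM CPT in Tdp1-knockout DT40 cells stably expressing hTDP1, seeded 400/well; qHTS titration format.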
The depositor's hits bear a star; [ ] = dose if it differs, or a comment. Compounds with a hit are over-represented: about 19% of the library has one in this group of screens. Unless noted, calls follow the shape of the dose curve; as a rule, active = well fitted curve in the direction sought with a large enough effect; inconclusive = small, poorly fitted or top-dose-only effect, or another doubt; inactive = no such curve, though single readings can be large; an effect the other way counts as inactive or inconclusive.

What do the screens show for `O=C(CC1Nc2cccc3cccc(c23)NC1=O)Nc1ccccc1` (configuration not stated)?
TDP1 cell noCPT: 26µM*; SW480 rereplic: -2%; IL-1B inflam inh: -63*; Chronic BCR inh: inconclusive; MCF10A rerep: 4%; DT40 TDP1 CPT: inconclusive

Results for C/C(=N\Nc1nc(C)c(C)s1)c1ccc([N+](=O)[O-])cc1 ?
TDP1 cell noCPT: 21µM*; SW480 rereplic: 5%; IL-1B inflam inh: -88*; Chronic BCR inh: inconclusive; MCF10A rerep: inconclusive; DT40 TDP1 CPT: inconclusive

Results for COc1ccc2[nH]c(=O)c(CN(Cc3nnnn3Cc3ccccc3)CC3CCCO3)cc2c1 (configuration not stated) ?
TDP1 cell noCPT: inconclusive; SW480 rereplic: inconclusive; IL-1B inflam inh: inconclusive; Chronic BCR inh: inconclusive; MCF10A rerep: 4%; DT40 TDP1 CPT: 12µM*

What do the screens show for `COc1ccc([N+](=O)[O-])cc1N(CC(=O)N1CCN(Cc2ccccc2)CC1)S(C)(=O)=O`?
TDP1 cell noCPT: inconclusive; SW480 rereplic: -2%; IL-1B inflam inh: -14; Chronic BCR inh: 0%; MCF10A rerep: 5%; DT40 TDP1 CPT: inconclusive

Results for COc1ccccc1N1CCN(C(C)C(=O)N2CC(C)OC(C)C2)CC1 (configuration not stated) ?
TDP1 cell noCPT: 3%; SW480 rereplic: -2%; IL-1B inflam inh: 26; Chronic BCR inh: 6%; MCF10A rerep: 9%; DT40 TDP1 CPT: 2%

How did CCOC(=O)N1CCC(NC(=O)c2ccc3c(c2)N=C(CC)c2cc(C)ccc2S3)CC1 do in these assays?
TDP1 cell noCPT: 18µM*; SW480 rereplic: inconclusive; IL-1B inflam inh: 28; Chronic BCR inh: inconclusive; MCF10A rerep: inconclusive; DT40 TDP1 CPT: 10µM*

Results for COc1cc(CNc2ccc(C)c(C)c2)cc(OC)c1OC ?
TDP1 cell noCPT: 1.3µM*; SW480 rereplic: 8.2µM*; IL-1B inflam inh: 25; Chronic BCR inh: inconclusive; MCF10A rerep: 16µM*; DT40 TDP1 CPT: 2.1µM*

How did CCOC(=O)c1ccccc1NC(=O)CN(c1cccc(C)c1C)S(=O)(=O)c1ccccc1 do in these assays?
TDP1 cell noCPT: 5.8µM*; DT40 TDP1 CPT: 7.3µM*

Results for O=c1cc(CSc2ccccc2)[nH]c2ccccc12 ?
TDP1 cell noCPT: inconclusive; SW480 rereplic: -11%; IL-1B inflam inh: 15; Chronic BCR inh: 1%; MCF10A rerep: -3%; DT40 TDP1 CPT: 26µM*

Results for COc1ccc(Cl)cc1NC(=S)NC(=O)c1ccco1 ?
TDP1 cell noCPT: -26%; SW480 rereplic: 2%; IL-1B inflam inh: 22; Chronic BCR inh: inconclusive; MCF10A rerep: -4%; DT40 TDP1 CPT: inconclusive

What do the screens show for `O=C(CCCn1c(=O)[nH]c2ccccc2c1=O)Nc1ccc(F)cc1`?
TDP1 cell noCPT: -10%; SW480 rereplic: -3%; IL-1B inflam inh: 6; Chronic BCR inh: 2%; MCF10A rerep: 1%; DT40 TDP1 CPT: -18%

How did O=C(C1CCN(S(=O)(=O)N2CCC3(CC2)OCCO3)CC1)N1CCN(Cc2ccccc2)CC1 do in these assays?
TDP1 cell noCPT: -7%; SW480 rereplic: 5.8µM*; IL-1B inflam inh: 12; Chronic BCR inh: 0%; MCF10A rerep: inconclusive; DT40 TDP1 CPT: -12%

Results for Cc1ccc(C(=O)Nc2ccccc2N2CCCCC2)cc1 ?
TDP1 cell noCPT: inconclusive; SW480 rereplic: 13%; IL-1B inflam inh: 20; Chronic BCR inh: 8%; MCF10A rerep: inconclusive; DT40 TDP1 CPT: -11%

What do the screens show for `Cc1ccc(C(=O)Nc2cc3cc(Cl)ccc3oc2=O)cc1`?
TDP1 cell noCPT: 1.5µM*; DT40 TDP1 CPT: 1.2µM*

Results for CC(O)(c1ccccc1)c1nc(-c2cccc(C(F)(F)F)c2)cs1 (configuration not stated) ?
TDP1 cell noCPT: inconclusive; IL-1B inflam inh: -7; DT40 TDP1 CPT: inconclusive

What do the screens show for `CCN(Cc1ccccc1)C(=O)CN1C(=O)COc2ccc(S(=O)(=O)N(CC)CC)cc21`?
TDP1 cell noCPT: inconclusive; DT40 TDP1 CPT: 23µM*

How did COCCn1c(C)cc(/C=C(\C#N)C(=O)OCC(=O)Nc2ccc(S(N)(=O)=O)cc2)c1C do in these assays?
TDP1 cell noCPT: -24%; SW480 rereplic: -33%; IL-1B inflam inh: 26; Chronic BCR inh: inconclusive; MCF10A rerep: 16µM*; DT40 TDP1 CPT: -22%

Results for Cn1ncc2c(NCc3ccccc3)ncnc21 ?
TDP1 cell noCPT: inconclusive; SW480 rereplic: 2%; IL-1B inflam inh: 8; Chronic BCR inh: -7%; MCF10A rerep: inconclusive; DT40 TDP1 CPT: inconclusive

What do the screens show for `Cc1cc(/C=C(\C#N)C(=O)Nc2ccccc2)c(C)n1-c1ccc(C(=O)O)cc1`?
TDP1 cell noCPT: -11%; SW480 rereplic: 4%; IL-1B inflam inh: inconclusive; Chronic BCR inh: inconclusive; MCF10A rerep: 1%; DT40 TDP1 CPT: -24%

What do the screens show for `O=C(CCc1nc(-c2ccccc2Cl)no1)Nc1cccnc1`?
TDP1 cell noCPT: inconclusive; SW480 rereplic: -6%; IL-1B inflam inh: 28; Chronic BCR inh: 3%; MCF10A rerep: -2%; DT40 TDP1 CPT: 21µM*

How did COc1ccc(Cc2c3cc(OC)c(OC)cc3cc[n+]2C)cc1OC do in these assays?
TDP1 cell noCPT: -12%; SW480 rereplic: -5%; IL-1B inflam inh: 2; Chronic BCR inh: -1%; MCF10A rerep: 1%; DT40 TDP1 CPT: -18%

Results for CC(=O)Nc1cc(C(=O)NCc2ccc(C)cc2)ccc1Sc1ccc(C)cc1 ?
TDP1 cell noCPT: 23µM*; Chronic BCR inh: 5%; DT40 TDP1 CPT: 16µM*

Results for CCN(CC)C(=O)C1=C(C)N(Cc2ccc(OC)cc2)C(=O)C(CC(=O)NC2CCCC2)C1 (configuration not stated) ?
TDP1 cell noCPT: -7%; IL-1B inflam inh: -7; DT40 TDP1 CPT: 1%

Results for COc1ccc(NC(=O)C(c2ccc(C#N)cc2)n2c(=O)c(-c3cc4ccccc4[nH]3)nc3ccccc32)cc1 (configuration not stated) ?
TDP1 cell noCPT: 15µM*; IL-1B inflam inh: 12; DT40 TDP1 CPT: 21µM*

How did COC(=O)[C@]1(Cc2ccccc2)N[C@H](CN(C)C(=O)c2ccc(F)cc2)[C@@H]2C(=O)N(C)C(=O)[C@@H]21 do in these assays?
TDP1 cell noCPT: -3%; SW480 rereplic: inconclusive; IL-1B inflam inh: 11; Chronic BCR inh: -1%; MCF10A rerep: 14%; DT40 TDP1 CPT: -15%

How did CC(=O)NC(c1cccc(F)c1)c1nc(/C=C/c2ccccc2)cs1 (configuration not stated) do in these assays?
TDP1 cell noCPT: -38%; IL-1B inflam inh: -16; DT40 TDP1 CPT: inconclusive
